Screening results as filed in PubChem BioAssay.
A selection: hits, their analogues and other compounds. The true share with any hit is near 7.4%.
Rab9 prom act – activates the Rab9 promoter; Huh7 Rab9 promoter-luciferase reporter, luminescence, 24 h; AID 485297; Potency, µM (highest dose often 9.22 µM), without a hit: top-dose activation, negative = inhibition, most hits filed as activators; actives 2.8% (n = 320,000); further: % of control where 0% means no effect; nearly all actives have a fitted effect of over 60% in size
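Measured in stably transfected Huh7 cells bearing a Rab9 promoter–luciferase construct: 24 h compound treatment at 37 °C, followed by luminescence detection.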
NPC1 promoter act – NPC1 promoter activation; Huh7 NPC1 promoter luciferase reporter, 24 h; Potency, µM (doses to about 9.22 µM), for inactives: at the highest dose activation, actives largely listed as activators; actives 2.4% (n = 320,000); further: % of control where 0% means no effect; nearly all actives have a fitted effect of over 60% in size
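Readout is luciferase luminescence, reflecting NPC1 promoter activation in stably transfected Huh7 cells after 24 h compound exposure at 37 °C in reduced-serum medium with 10% FBS.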
KinaseGlo FLuc – blocks Kinase-Glo luciferase, a counter-screen artifact. Kinase-Glo luciferase, ATP luminescence, 8 min. Potency, µM (doses to about 38.3 µM), without a hit: at the highest dose activity change, negative = inhibition, usual class: inhibitors. actives 0.28% (n = 200,000). AID 1379; further: on the % scale 0 is the no-effect control and ±100 the full control effect; nearly all actives have a fitted effect of over 60% in size
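Recombinant Kinase-Glo luciferase, 10 uM ATP (linear range), luciferin; imidazole pH 7.2 / KCl / MgCl2 / Tween / BSA buffer; 8 min RT; luminescence.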
ELG1 genotoxic – inducers of genotoxicity in HEK293T ELG1-luciferase cells; Potency, µM (highest dose often 46 µM), without a hit: at the top dose activity change, positive = activation, usual class: activators; HEK293T ELG1-luciferase reporter, luminescence, 16 h; actives 1.3% (n = 330,000); further: % of control where 0% means no effect; nearly all actives have a fitted effect of over 60% in size
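Cells (2,000/well) expressing the ELG1-luciferase fusion are dosed by pin tool and kept 16 hr at 37 °C, 5% CO2. Signal comes from ONE-Glo luciferase reagent after 30 min at room temperature.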
SMN2 splice enh – enhancers of SMN2 splice variant expression. AID 1458. actives 2.8% (n = 210,000). Potency, µM (titrated, usually from 46.1 µM), for the others: at the top dose activity change, positive = activation, hits mostly activators. HEK293 SMN2-luciferase splicing reporter, luminescence, 30-36 h; further: % of control where 0% means no effect; nearly all actives have a fitted effect of over 55% in size
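HEK293 cells carry an SMN2 minigene-luciferase reporter in which exon 7 inclusion puts luciferase in frame. Cells were seeded at 2000 cells/well, attached for 10-12 hours, then exposed to compounds for 30-36 hours at 37C before ONE-Glo luminescence.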
FLuc modulator – firefly luciferase modulation, counter-screen for miR-21 project; P08659; purified FLuc, Km substrates, luminescence inhibition; Potency, µM (titrated, usually from 57.5 µM), inactives show at the top dose activity change, negative = inhibition, most hits filed as inhibitors; actives 6.9% (n = 360,000); AID 588342;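 further: plate controls were vehicle for no effect and reference inhibitor for full effect; nearly all actives have a fitted effect of over 55% in size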
Target sequence (P08659 whole entry, looked up): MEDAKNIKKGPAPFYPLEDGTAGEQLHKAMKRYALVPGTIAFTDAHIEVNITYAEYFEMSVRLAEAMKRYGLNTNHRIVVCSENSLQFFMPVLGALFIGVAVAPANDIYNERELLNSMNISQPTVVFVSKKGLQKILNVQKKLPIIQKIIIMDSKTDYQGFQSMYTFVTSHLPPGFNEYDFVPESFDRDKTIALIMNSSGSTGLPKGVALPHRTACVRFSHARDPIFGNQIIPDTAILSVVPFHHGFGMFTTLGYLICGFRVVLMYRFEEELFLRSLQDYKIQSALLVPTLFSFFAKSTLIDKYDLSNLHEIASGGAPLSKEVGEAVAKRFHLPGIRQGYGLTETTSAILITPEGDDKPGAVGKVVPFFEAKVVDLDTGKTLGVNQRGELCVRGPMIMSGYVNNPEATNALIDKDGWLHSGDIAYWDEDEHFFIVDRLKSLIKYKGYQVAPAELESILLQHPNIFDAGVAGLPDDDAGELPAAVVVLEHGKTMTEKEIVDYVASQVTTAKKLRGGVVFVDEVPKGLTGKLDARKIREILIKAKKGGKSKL
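Biochemical qHTS of compounds, final roughly 60 µM downward over six points, against 10 nM purified firefly luciferase using Km concentrations of substrates (10 uM D-luciferin, 10 uM ATP) in Tris acetate pH 7.5 buffer; luminescence output.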
* = called active by the depositor; ? = inconclusive; · = no result given; [ ] = dose if it differs, or a comment. The call rests on the fitted dose curve; in most records, active means well fitted curve in the direction sought with a large enough effect; inconclusive means small, poorly fitted or top-dose-only effect, or another doubt; inactive means no such curve, though single readings can be large; an effect the other way counts as inactive or inconclusive. Potency means the concentration at half of the fitted maximal effect.

SMILES | Rab9 prom act | NPC1 promoter act | KinaseGlo FLuc | ELG1 genotoxic | SMN2 splice enh | FLuc modulator
COc1ccc(-c2nc(Cn3c(SCc4ccc(C)cc4)nc4cccnc43)c(C)o2)cc1OC | · | · | · | · | · | 6.01µM*
COc1ccccc1NC(=O)Nc1ccc(Cc2ccncc2)cc1 | 13.3% | 4.5% | -1.9% | 6.2% | -2.6% | 16.9µM*
O=C(O)c1cccc(-n2cccc2C=C2C(=O)c3ccccc3C2=O)c1 | -3.4% | -2.1% | · | 8.6% | · | 12µM*
O=C(Nc1cccc(NC(=O)c2cccs2)c1)c1ccc2c(c1)OCCO2 | 29.6% | 23.4% | -5.5% | 2.5% | · | 7.57µM*
c1ccc2oc(SCc3cn4ccccc4n3)nc2c1 | 1.12µM* | 1.41µM* | -4.0% | 4.61µM* | 14.1µM* | 9.53µM*
CC1(C)CC(=O)C(N=Nc2ccc(Br)cc2)=C(O)C1 | 14.5% | -1.8% | · | 10.3µM* | · | 3.38µM*
COc1cc(C(=O)NC(C)c2cccc3ccccc23)cc(OC)c1OC (configuration not stated) | 3.8% | 2.1% | · | 8.0% | · | 4.5%
O=C1[C@H]2[C@@H](/C=C/c3ccccc3)N3C(=O)CN(Cc4ccccn4)C(=O)[C@@]3(Cc3ccccc3)[C@H]2C(=O)N1c1ccccc1 | -8.5% | -1.8% | · | -0.4% | · | 6.3%
O=Cc1c[nH]c2ccc(S(=O)(=O)N3CCOCC3)cc12 | -3.5% | -0.3% | 5.6% | 0.9% | -19.9% | -1.2%
Cc1cc2nc(-c3ccc(SCc4ccccc4C#N)nc3)[nH]c2cc1C | ? | 22.4% | 3.7% | ? | 11.2µM* | 9.53µM*
O=C(c1ccc2nc(N3CCCCC3)sc2c1)N1CCN(Cc2ccc3c(c2)OCO3)CC1 | -2.4% | 11.2% | 3.0% | 23.1µM* | -63.5% | -13.1%
O=C(NCCSc1ccccc1)c1ccccc1 | 2.51µM* | 2.51µM* | -5.8% | ? | 11.2µM* | ?
Cc1c(C(=O)NCc2ccccn2)oc2ccc(Br)cc12 | ? | ? | · | 15.2% | · | ?
Cc1c(CCC(=O)N2CCC(C(=O)O)(c3ccccc3)CC2)c(=O)oc2cc3oc4c(c3cc12)CCCC4 | 4.2% | 12.1% | · | 8.8% | · | 13.5µM*
Clc1cccc(CSc2ccc(-c3ccco3)nn2)c1 | 27.0% | 11.7% | -2.9% | 8.5% | 25.7% | 21.3µM*
Cc1nnc(SCC(=O)c2cc(C)n(C3CC3)c2C)s1 | 2µM* | 2.24µM* | -3.0% | ? | 25.1µM* | 12µM*
CC(C)C(=O)NNC(=O)CSc1ncnc2c1cnn2-c1ccccc1Cl | -12.7% | -5.8% | · | -2.1% | · | -1.9%
O=C(CCN1CCCC1Cc1ccccc1)c1ccc2c(c1)OCCO2 (configuration not stated) | · | · | 3.2% | · | -1.4% | -12.5%
COC(=O)c1cccc(NC(=O)CSc2nnc(C)o2)c1 | 14.7% | -4.7% | · | 6.2% | · | 0.2%
COC(=O)Cc1c(C)c2ccc(OC(C)C)cc2oc1=O | 3.16µM* | ? | · | 18.0% | · | 15.1µM*
CN(C)c1ccc(/C=C(\C#N)C(=O)c2ccccc2)cc1 | 0.1% | -3.5% | · | 7.5% | · | 0.426µM*
Cc1ccc(C(=O)OCN2C(=O)c3ccccc3C2=O)o1 | -3.2% | -1.0% | · | -5.1% | · | -2.0%
O=C(O)CCn1cc(C2CC(c3ccccc3)=NN2c2ccccc2)c(-c2ccccc2)n1 (configuration not stated) | 9.9% | -0.5% | -0.8% | -2.0% | 0.0% | 19µM*
COCCc1nn2c(=O)cc(COC(=O)c3ccccc3C)nc2s1 | · | · | · | · | · | 2.7%
c1ccc(Nc2ncnc3c2oc2ccccc23)cc1 | · | · | 0.7% | · | -0.3% | 21.3µM*
SMILES | Rab9 prom act | NPC1 promoter act | KinaseGlo FLuc | ELG1 genotoxic | SMN2 splice enh | FLuc modulator
O=C(Nc1ccc(N2CCN(C(=O)c3ccco3)CC2)cc1)c1ccccc1Br | 1.2% | 7.0% | · | -17.3% | · | 0.6%
Cc1cccn2cc(-c3ccc(S(=O)(=O)N4CCOCC4)cc3)nc12 | -2.8% | -0.2% | 12.5% | -5.6% | -19.3% | -0.6%
CC(=O)c1cnc2cc(-c3ccc(Cl)cc3)nn2c1C | 3.55µM* | 4.47µM* | -2.4% | ? | · | 2.69µM*
COc1cccc(Nc2nc(-c3sc(N)nc3C)cs2)c1 | ? | 24.9% | 0.0% | ? | ? | 13.5µM*
COc1cccc(/C=N/Nc2ccccc2C(=O)O)c1O | 0.398µM* | 0.562µM* | · | 4.11µM* | · | 1.35µM*
CCN1C(=O)/C(=C\c2ccncc2)SC1=S | 0.6% | -0.5% | · | -0.3% | · | -0.5%
C=CCn1c(=O)c(C(=O)Nc2ccccc2O)c(O)c2ccccc21 | 7.2% | 1.7% | -5.0% | 1.2% | 2.7% | ?
CCN(CC)C(=O)C1=C(C)Nc2nc3ccccc3n2C1c1ccccc1F (configuration not stated) | · | · | · | · | -12.1% | -1.9%
Clc1cccc2sc(N3CCCCC3)nc12 | ? | 29.2% | -1.2% | 23.1µM* | ? | 23.9µM*
CCN(C)c1ccc(/C=N\n2nnnc2N)cc1 | 25.5% | -11.1% | 0.6% | 9.2µM* | 11.2µM* | 12µM*
CN(C)c1ccc(/C=N/NC(=O)CNC(=O)/C=C/c2ccccc2)cc1 | ? | ? | · | ? | · | 2.39µM*
Cc1cc(C(=O)COC(=O)C(C)NC(N)=O)c(C)n1Cc1ccco1 (configuration not stated) | 28.4% | 4.5% | -1.5% | 16.7% | 3.6% | 13.5µM*
CN(C)/C=N/c1ncc(C(=O)c2ccccc2)s1 | 3.16µM* | 2.82µM* | -0.1% | 9.2µM* | 14.1µM* | 15.1µM*
Cc1cc(Nc2cccc(Cl)c2)nc2ccc(NC(=O)c3ccc(F)cc3Cl)cc12 | · | · | · | · | · | 2.0%
O=C(/C=C/c1c(F)cccc1Cl)c1ccc(O)cc1 | -0.2% | -0.2% | · | 4.2% | · | 10.7µM*
O=C(/C=C/c1cccnc1)c1ccccc1O | -0.9% | -4.0% | · | 8.3% | · | 16.9µM*
CCc1ccc(NC(=O)C(=O)NCC2CCCO2)cc1 (configuration not stated) | 1.41µM* | 3.55µM* | -3.2% | 17.1% | 11.2µM* | ?
Cc1ccc(S(=O)(=O)COCCN2CCN(S(=O)(=O)c3ccc(C)cc3)CCC2=O)cc1 | · | · | -2.8%[39.9 µM] | · | · | ·
Oc1c(/C=N/Nc2cccc3cccnc23)ccc2ccccc12 | 3.16µM* | ? | -1.5% | ? | 11.2µM* | ?
CC(C)c1cc(N2CCC(=O)NC2=O)cc(C(=O)O)c1O | -2.0% | -1.5% | -1.5% | 2.5% | -4.7% | -0.5%
COc1ccc(Nc2ncc3c(n2)CCN(Cc2ccccc2C)C3)c(OC)c1 | · | · | · | · | · | 5.0%
